# Measurements taken from PubChem BioAssay (NCI).
# This is part of a sample that, as a whole, favours compounds with a hit. Of some 79,000 tested, about 15% had one in any assay. Unmarked numbers belong to inactive results. Activity calls are given as the source filed them. No stated cut-off is given here; in the data, active means growth inhibition above about 70%; inactive means the rest.
# Experiments:
# [1] = NCI Yeast Anticancer Drug Screen. Data for the rad52 strain (AID 147);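 further: 0% = growth of vehicle-treated control cultures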; conditions: S. cerevisiae rad52 mutant growth inhibition, hits give high values
# How it was run: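 DNA repair-defective yeast; compound exposure; growth scored against vehicle controls.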
# [2] = NCI Yeast Anticancer Drug Screen. Data for the wt1 strain (AID 149);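 further: 0% = growth of vehicle-treated wt1 cultures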; conditions: S. cerevisiae wt1 strain (SPY 50644) growth inhibition, hits give high values
# How it was run: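 Growth inhibition read against vehicle controls after compound exposure of the wt1 yeast strain.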
# [3] = NCI Yeast Anticancer Drug Screen. Data for the mgt1 strain (AID 153); conditions: S. cerevisiae mgt1 mutant growth inhibition, hits give high values
# How it was run: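 Growth inhibition relative to vehicle controls was scored for the mgt1 yeast strain after compound exposure.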
# [4] = NCI Yeast Anticancer Drug Screen. Data for the rad50 strain (AID 155);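 further: 0% = growth of vehicle-only cultures of the same strain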; conditions: S. cerevisiae rad50 strain growth inhibition, hits give high values
# How it was run: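 Readout: growth inhibition relative to vehicle-treated cultures. Compound exposure was carried out in a genetically defined yeast strain deficient in DNA damage repair.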
# [5] = NCI Yeast Anticancer Drug Screen. Data for the mec2-1 strain (AID 157); conditions: S. cerevisiae mec2-1 strain, hits give high values
# How it was run: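 Growth inhibition is read against vehicle-treated controls after compound exposure of the mec2-1 yeast strain, which is defective in DNA damage repair or cell cycle control.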
# [6] = NCI Yeast Anticancer Drug Screen. Data for the rad14 strain (AID 159);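 further: 0% = growth of vehicle-treated control cultures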; conditions: S. cerevisiae rad14 strain growth inhibition, hits give high values
# How it was run: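 Growth inhibition vs vehicle controls; genetically altered yeast strain (DNA damage repair defect) treated with test compounds.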
# [7] = NCI Yeast Anticancer Drug Screen. Data for the sgs1 mgt1 strain (AID 161);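 further: 0% = growth of cultures given vehicle only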; conditions: S. cerevisiae sgs1 mgt1 strain, hits give high values
# How it was run: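 Compounds are added to genetically altered yeast, and growth is compared with cultures given vehicle alone to give percent inhibition.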
# [8] = NCI Yeast Anticancer Drug Screen. Data for the CLN2oe strain (AID 163);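 further: 0% = growth of vehicle-only control cultures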; conditions: S. cerevisiae CLN2oe strain, hits give high values
# How it was run: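 Compound-treated yeast; growth vs vehicle ctrl = % inhibition. Genetically altered strain (cell-cycle control).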
# [9] = NCI Yeast Anticancer Drug Screen. Data for the cln2 rad14 strain (AID 165);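 further: 0% = growth equal to vehicle treated cultures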; conditions: S. cerevisiae cln2 rad14 strain, hits give high values
# How it was run: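 Growth inhibition, relative to vehicle-treated controls, is the read-out. The test organism is a yeast strain with defined genetic alterations, cln2 rad14.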
# [10] = NCI Yeast Anticancer Drug Screen. Data for the bub3 strain (AID 167); conditions: S. cerevisiae bub3 mutant strain, hits give high values
# How it was run: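 Readout: yeast growth inhibition, expressed relative to vehicle-only wells. The test organism is a mutant strain from a panel with lesions in DNA repair or checkpoint genes.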
# [11] = NCI Yeast Anticancer Drug Screen. Data for the wt2 strain (AID 169);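 further: 0% = growth of vehicle-treated yeast cultures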; conditions: S. cerevisiae wt2 strain growth inhibition, hits give high values
# How it was run: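 Compound exposure of yeast; growth compared with vehicle controls; inhibition reported.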
# [12] = NCI Yeast Anticancer Drug Screen. Data for the mlh1 strain (AID 171);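 further: 0% = growth of vehicle-treated control cultures of the same strain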; conditions: S. cerevisiae mlh1 strain growth inhibition, hits give high values
# How it was run: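 Compounds are applied to a genetically altered yeast strain, and its growth is compared with that of vehicle-treated cultures to give percent inhibition.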
# [13] = NCI Yeast Anticancer Drug Screen. Data for the sgs1 strain (AID 173);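 further: 0% = growth of vehicle-only control cultures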; conditions: S. cerevisiae sgs1 mutant, hits give high values
# How it was run: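 Compounds applied to genetically altered yeast; growth compared with vehicle-treated cultures to give % inhibition.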
# [14] = NCI Yeast Anticancer Drug Screen. Data for the mlh1 rad18 strain (AID 175); conditions: S. cerevisiae mlh1 rad18 strain growth inhibition, hits give high values
# How it was run: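 Cells of a genetically altered yeast strain, deficient in DNA damage repair, were treated with compound. Their growth was then compared with that of vehicle-treated cultures to give inhibition.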
# [15] = NCI Yeast Anticancer Drug Screen. Data for the rad18 strain (AID 177); conditions: S. cerevisiae rad18 mutant growth inhibition, hits give high values
# How it was run: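 Compounds are applied to a repair-deficient yeast strain, and growth is compared with that of vehicle-treated cultures to give percent inhibition.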
# [16] = NCI Yeast Anticancer Drug Screen. Data for the rad50EPP+ strain (AID 151);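 further: 0% = growth of vehicle-treated control cultures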; conditions: S. cerevisiae rad50 mutant strain, hits give high values
# How it was run: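 rad50EPP+ yeast treated with test compounds. Readout: growth vs vehicle control.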
# [17] = at 5.0 µM (retest, dose inferred, filed as 0.5)
# [18] = at 50.0 µM (retest, dose inferred, filed as 5.0)
compound,measurement,setting,value
COc1ccc(C2C3=C(COC3=O)OC(C)(C)Oc3cc4c(cc32)OCO4)cc1OC (stereo unspecified),growth inhibition,[1]; at 1.2 µM,17%
same,growth inhibition,[1]; at 3.7 µM,19%
same,growth inhibition,[1]; at 11.0 µM,11%
same,growth inhibition,[1]; at 33.0 µM,47%
same,growth inhibition,[1]; at 100.0 µM,93% (active)
same,growth inhibition,[2]; at 1.2 µM,9%
same,growth inhibition,[2]; at 3.7 µM,10%
same,growth inhibition,[2]; at 11.0 µM,13%
same,growth inhibition,[2]; at 33.0 µM,23%
same,growth inhibition,[2]; at 100.0 µM,94% (active)
same,growth inhibition,[3]; at 1.2 µM,27%
same,growth inhibition,[3]; at 3.7 µM,26%
same,growth inhibition,[3]; at 11.0 µM,31%
same,growth inhibition,[3]; at 33.0 µM,54%
same,growth inhibition,[3]; at 100.0 µM,94% (active)
same,growth inhibition,[4]; at 1.2 µM,15%
same,growth inhibition,[4]; at 3.7 µM,26%
same,growth inhibition,[4]; [17],0%
same,growth inhibition,[4]; at 11.0 µM,33%
same,growth inhibition,[4]; at 33.0 µM,57%
same,growth inhibition,[4]; [18],91% (active)
same,growth inhibition,[4]; at 50.0 µM,97% (active)
same,growth inhibition,[4]; at 100.0 µM,90% (active)
same,growth inhibition,[5]; at 1.2 µM,25%
same,growth inhibition,[5]; at 3.7 µM,29%
same,growth inhibition,[5]; [17],9%
same,growth inhibition,[5]; at 11.0 µM,33%
same,growth inhibition,[5]; at 33.0 µM,58%
same,growth inhibition,[5]; [18],65%
same,growth inhibition,[5]; at 50.0 µM,96.1% (active)
same,growth inhibition,[5]; at 100.0 µM,95% (active)
same,growth inhibition,[6]; at 1.2 µM,11%
same,growth inhibition,[6]; at 3.7 µM,5%
same,growth inhibition,[6]; at 11.0 µM,5%
same,growth inhibition,[6]; at 33.0 µM,30%
same,growth inhibition,[6]; at 100.0 µM,91% (active)
same,growth inhibition,[7]; [17],-9%
same,growth inhibition,[7]; [18],50%
same,growth inhibition,[7]; at 50.0 µM,96.7% (active)
same,growth inhibition,[8]; at 1.2 µM,11%
same,growth inhibition,[8]; at 3.7 µM,17%
same,growth inhibition,[8]; at 11.0 µM,10%
same,growth inhibition,[8]; at 33.0 µM,18%
same,growth inhibition,[8]; at 100.0 µM,90% (active)
same,growth inhibition,[9]; [17],-1%
same,growth inhibition,[9]; [18],57%
same,growth inhibition,[9]; at 50.0 µM,91.6% (active)
same,growth inhibition,[10]; at 1.2 µM,-47%
same,growth inhibition,[10]; at 3.7 µM,-56%
same,growth inhibition,[10]; [17],-9%
same,growth inhibition,[10]; at 11.0 µM,-33%
same,growth inhibition,[10]; at 33.0 µM,24%
same,growth inhibition,[10]; [18],86% (active)
same,growth inhibition,[10]; at 50.0 µM,96.3% (active)
same,growth inhibition,[10]; at 100.0 µM,88% (active)
same,growth inhibition,[11]; at 1.2 µM,5%
same,growth inhibition,[11]; at 3.7 µM,2%
same,growth inhibition,[11]; at 11.0 µM,8%
same,growth inhibition,[11]; at 33.0 µM,26%
same,growth inhibition,[11]; at 100.0 µM,90% (active)
same,growth inhibition,[12]; at 1.2 µM,-11%
same,growth inhibition,[12]; at 3.7 µM,0%
same,growth inhibition,[12]; at 11.0 µM,6%
same,growth inhibition,[12]; at 33.0 µM,57%
same,growth inhibition,[12]; at 100.0 µM,94% (active)
same,growth inhibition,[13]; at 1.2 µM,37%
same,growth inhibition,[13]; at 3.7 µM,23%
same,growth inhibition,[13]; at 11.0 µM,27%
same,growth inhibition,[13]; at 33.0 µM,61%
same,growth inhibition,[13]; at 100.0 µM,94% (active)
same,growth inhibition,[14]; [17],-1%
same,growth inhibition,[14]; [18],96% (active)
same,growth inhibition,[14]; at 50.0 µM,97.5% (active)
same,growth inhibition,[15]; at 1.2 µM,-4%
same,growth inhibition,[15]; at 3.7 µM,5%
same,growth inhibition,[15]; at 11.0 µM,7%
same,growth inhibition,[15]; at 33.0 µM,41%
same,growth inhibition,[15]; at 100.0 µM,94% (active)
Cc1cc(C)nc(NS(=O)(=O)c2ccc(Nc3c4ccccc4nc4c(C(=O)NCCO)cccc34)cc2)n1,growth inhibition,[1]; at 1.2 µM,-2%
same,growth inhibition,[1]; at 3.7 µM,-1%
same,growth inhibition,[1]; at 11.0 µM,2%
same,growth inhibition,[1]; at 33.0 µM,21%
same,growth inhibition,[1]; at 100.0 µM,59%
same,growth inhibition,[16]; at 1.2 µM,-3%
same,growth inhibition,[16]; at 3.7 µM,0%
same,growth inhibition,[16]; at 11.0 µM,1%
same,growth inhibition,[16]; at 33.0 µM,3%
same,growth inhibition,[16]; at 100.0 µM,-14%
same,growth inhibition,[3]; at 1.2 µM,0%
same,growth inhibition,[3]; at 3.7 µM,-1%
same,growth inhibition,[3]; at 11.0 µM,-2%
same,growth inhibition,[3]; at 33.0 µM,-1%
same,growth inhibition,[3]; at 100.0 µM,32%
same,growth inhibition,[4]; at 1.2 µM,-1%
same,growth inhibition,[4]; at 3.7 µM,1%
same,growth inhibition,[4]; [17],-17%
same,growth inhibition,[4]; at 11.0 µM,6%
same,growth inhibition,[4]; at 33.0 µM,25%
same,growth inhibition,[4]; [18],91% (active)
same,growth inhibition,[4]; at 50.0 µM,39.2%
same,growth inhibition,[4]; at 100.0 µM,68%
same,growth inhibition,[5]; at 1.2 µM,-1%
same,growth inhibition,[5]; at 3.7 µM,-1%
same,growth inhibition,[5]; [17],-13%
same,growth inhibition,[5]; at 11.0 µM,1%
same,growth inhibition,[5]; at 33.0 µM,3%
same,growth inhibition,[5]; [18],6%
same,growth inhibition,[5]; at 50.0 µM,3.4%
same,growth inhibition,[5]; at 100.0 µM,24%
same,growth inhibition,[6]; at 1.2 µM,0%
same,growth inhibition,[6]; at 3.7 µM,1%
same,growth inhibition,[6]; at 11.0 µM,4%
same,growth inhibition,[6]; at 33.0 µM,9%
same,growth inhibition,[6]; at 100.0 µM,26%
same,growth inhibition,[7]; [17],-9%
same,growth inhibition,[7]; [18],56%
same,growth inhibition,[7]; at 50.0 µM,-10.7%
same,growth inhibition,[8]; at 1.2 µM,0%
same,growth inhibition,[8]; at 3.7 µM,-3%
same,growth inhibition,[8]; at 11.0 µM,-3%
same,growth inhibition,[8]; at 33.0 µM,-2%
same,growth inhibition,[8]; at 100.0 µM,10%
same,growth inhibition,[9]; [17],16%
same,growth inhibition,[9]; [18],6%
same,growth inhibition,[9]; at 50.0 µM,81.2% (active)
same,growth inhibition,[10]; at 1.2 µM,0%
same,growth inhibition,[10]; at 3.7 µM,0%
same,growth inhibition,[10]; [17],-17%
same,growth inhibition,[10]; at 11.0 µM,2%
same,growth inhibition,[10]; at 33.0 µM,0%
same,growth inhibition,[10]; [18],2%
same,growth inhibition,[10]; at 50.0 µM,0%
same,growth inhibition,[10]; at 100.0 µM,16%
same,growth inhibition,[11]; at 1.2 µM,-1%
same,growth inhibition,[11]; at 3.7 µM,-2%
same,growth inhibition,[11]; at 11.0 µM,-2%
same,growth inhibition,[11]; at 33.0 µM,-2%
same,growth inhibition,[11]; at 100.0 µM,27%
same,growth inhibition,[12]; at 1.2 µM,-3%
same,growth inhibition,[12]; at 3.7 µM,-2%
same,growth inhibition,[12]; at 11.0 µM,0%
same,growth inhibition,[12]; at 33.0 µM,-1%
same,growth inhibition,[12]; at 100.0 µM,30%
same,growth inhibition,[13]; at 1.2 µM,-3%
same,growth inhibition,[13]; at 3.7 µM,-1%
same,growth inhibition,[13]; at 11.0 µM,1%
same,growth inhibition,[13]; at 33.0 µM,2%
same,growth inhibition,[13]; at 100.0 µM,30%
same,growth inhibition,[14]; [17],-8%
same,growth inhibition,[14]; [18],44%
same,growth inhibition,[14]; at 50.0 µM,65.3%
same,growth inhibition,[15]; at 1.2 µM,-4%
same,growth inhibition,[15]; at 3.7 µM,-1%
same,growth inhibition,[15]; at 11.0 µM,0%
same,growth inhibition,[15]; at 33.0 µM,7%
same,growth inhibition,[15]; at 100.0 µM,30%
